The values that follow come from PubChem BioAssay (NCI).

This is part of a sample that, as a whole, favours compounds with a hit. Of some 83,000 tested, about 20% had one in any assay.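 A percent growth of 40 corresponds to 60% growth inhibition; 0 means no net growth; -100 means all cells died. Active threshold: below 10.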 Values without a mark were called inactive. The source made the active and inactive calls.

The test system of this test is SK-OV-3 ovarian. The test is described as follows: NCI-60 one-dose screen, 48 h (100 = growth as untreated, 0 = no growth, -100 = all killed). Conditions: 10 µM unless noted. As for the experimental part:
Growth inhibition of the SK-OV-3 human tumor cell line is measured as a screen for anti-cancer activity. Cells are grown in 96 well plates and exposed to the test compound for 48 hours. Compounds are tested at a single concentration, which is 10^-5 M for most compounds. The reported endpoint is percent growth (GI% or GIPRCNT), where numbers from 0 - 100% represent growth inhibition, and numbers from -100% - 0 represent cell death. For example, a value of 40 represents 60% growth inhibition. A value of 0 means no net growth occurred over the course of the experiment. A value of -40 indicates 40% of cells at the beginning of the experiment died by the end of the experiment. A value of -100 means all cells are dead at the end of the experiment.
NCI-60 Human Tumor Cell Lines Screen was performed using the standard one-dose NCI protocol, which is described in more detail at https://dtp.cancer.gov/discovery_development/nci-60/default.htm.
Compounds with GIPRCNT values below 10 were considered active. Activity score was based on GIPRCNT using the following formula: […]
Score is 0 for GIPRCNT values of 100 or above, 50 for GIPRCNT values of 0, and 100 for GIPRCNT values of -100.
As for `O=S(=O)(NCCNc1nccc(-c2c(-c3cccc(O)c3)nc3occn23)n1)c1ccc(Br)cc1`, the growth is 29.4%.
With `Cc1ccc2c(-n3nc(C#N)c(C#N)c3N)cc(=O)[nH]c2c1` the figure was 74.5%; with `CN1CCN(CCOc2ccc(-c3cnc4c(-c5ccc(F)cc5)cnn4c3)cc2)CC1`, 93.1%; with `COc1ccc2c(c1)CCc1[nH]nc(-c3cc(OC)c(OC)c(OC)c3)c1-2`, -7.59% (active).
Next, `Cc1ccc(S(=O)(=O)OCCCOS(=O)(=O)c2ccc(C)cc2)cc1`: 115%; `COC(=O)C(Cc1ccccc1)NC(=O)c1ccc(NC(=O)c2[nH]c(C)c(Cl)c2Cl)c(OC(C)C)c1` (stereo not given): 99.1%; `C=CC(=O)Nc1ccc(Oc2nccc(Nc3nnc(-c4ccc(C)cc4)s3)n2)cc1`: 78%.
Next, `CNC1=CC(=O)c2c(C(=O)OC)c(C)[n+]([O-])c(C)c2C1=O`: 120%.
Turning to `Cc1ncc(C(=O)Nc2ccc(CN3CCN(C)CC3)c(C(F)(F)F)c2)cc1C#Cc1cnc(N)c2ncccc12`, the growth is 0.896% (active).
With `C=C(CNCCc1ccc(O)cc1)[C@@H]1CC[C@]2(CO)CC[C@]3(C)[C@H](CC[C@@H]4[C@@]5(C)CCC(=O)C(C)(C)[C@@H]5CC[C@]43C)[C@@H]12` the figure was 92.4%.
With `COC(=O)/C=C1/SC(=Nc2ccc([N+](=O)[O-])cc2)N(CCc2c[nH]c3ccc(O)cc23)C1=O` the figure was 61.3%.
`CCN(CC)c1ccc(CNc2cc(C)nc3ccccc23)cc1`: the growth is 78.3%.
With `COc1cc(OC)c2sc(-c3ccc(-n4cncc4-c4cc(OC)c(OC)c(OC)c4)cc3)nc2c1` the figure was 88.8%; with `CCCCCN(CCCCC)CC(O)c1cc(C)c2ccc3cc(C(C)C)ccc3c2c1` (stereo not given), 85.6%; with `CC(=C(c1ccc(OCCN2CCCCC2)cc1)c1ccc(OCCN2CCCCC2)cc1)c1ccc(Cl)cc1`, -91.1% (active).
Next, `COC(=O)c1nc(-c2ccccc2)oc1S(=O)(=O)NCC(c1ccc(Cl)cc1)N1CCOCC1` (stereo not given): 97%; `COc1cc(C2C(C(=O)OCc3ccccc3)=C(C)NC(C)=C2C(=O)OCc2ccccc2)cc(OC)c1OC`: 27.5%.
With `CCOC(=O)c1c(C)c2c(n1Cc1ccccc1)CSCC2=O` the figure was 19.8% [100 µM]; with `Clc1c(Cl)[n+](Cc2ccc3ccccc3c2)cn1Cc1ccc2ccccc2c1`, 19%.
Take `CC(C)(C)n1cc(-c2ccnc(NCCCNS(=O)(=O)c3cccc4ccccc34)c2)c(-c2cccc(F)c2)n1`: the growth was 91.9%.
With `Oc1c(CN2CCC(N3CCCCC3)CC2)cc(Cc2cc(CN3CCC(N4CCCCC4)CC3)c(O)c3ncccc23)c2cccnc12` the figure was 20.5%.
Next, `COCCn1cc(-c2csc(-c3c[nH]c4ccc(Br)cc34)n2)c2cccnc21`: 47.1%; `O=C1Nc2ccccc2/C1=C/c1cccn1C(=O)c1ccc(Cl)s1`: 72%.
Next, `O=C1/C=C/[C@@H](O)[C@@H]2C[C@@H](O)C[C@H]2/C=C/CCC[C@@H](O)CCO1`: 90.3%; `NS(=O)(=O)c1ccc(C(=O)NN2C(=O)c3c(Br)c(Br)c(Br)c(Br)c3C2=O)cc1`: 116%; `N#Cc1cncc(-c2ccc3ncnc(Nc4cccc(Cl)c4)c3c2)c1`: 53.4%.
As for `COc1ccc(-c2nc3c(N)c(CO)cnc3s2)cc1`, the growth was 99.9%.
Next, `CN1CCN(C(=O)C(C)(C)c2ccc(C(=O)Nc3cn4cc(-c5ccncc5)ccc4n3)cc2)CC1`: 9.33% (active); `O=C(/C=C/C12c3ccccc3C(c3ccccc31)C1C(=O)NC(=O)C12)c1ccc(Br)cc1` (stereo not given): 72.5%; `CNC(=O)c1cc(Oc2ccc3c(c2)sc2nc(-c4ccc(OC)cc4)cn23)ccn1`: 16.8%.
With `C=C(CNCCO)[C@@H]1CC[C@]2(CO)CC[C@]3(C)[C@H](CC[C@@H]4[C@@]5(C)CCC(N)C(C)(C)[C@@H]5CC[C@]43C)[C@@H]12` (stereo not given in full) the figure was 95.2%; with `COc1ccc(/C=C/C(c2cc(OC)c(OC)c(OC)c2)n2cncn2)cc1` (stereo not given), 35.5%.
With `Cc1nc2c(c(=O)[nH]1)C(c1ccccc1)c1ccc3ccccc3c1O2` (stereo not given) the figure was 11.1%; with `O=S(=O)(Oc1ccc(Br)cc1)c1ccc(Cl)cc1`, 108%; with `CCOC(=O)c1c(C)nc2ccccc2c1/C=C/c1ccccc1`, 91.5%.
In the case of `OCCNCCNC(Cc1ccc(Cl)cc1)c1ccccc1` (stereo not given), the growth was 81%.
As for `CC(C)CCN(CCC(C)C)CC(O)c1cc2c(c3ccccc13)CCCC2` (stereo not given), the growth is 76.8%.
With `CN1CCN(C(=S)SCCCCOc2cc(=O)oc3ccccc23)CC1` the figure was 99.5%.
Next, `COc1ccc(/C=C(/c2ccccc2)[N+](=O)[O-])c(OC)c1`: 42.7%; `O=C(/C=C/c1ccccc1)c1ccc(Nc2nc(Nc3ccc(F)cc3)nc(Nc3ccc(Cl)cc3)n2)cc1`: 103%.
